# Values quoted from earlier work in PubChem BioAssay AID977611.
# The campaign covered roughly 3,900 compounds. About 3,900 (100%) were called active. Cut-off not given; nearly all actives show Kd up to about 4200 µM. So high a share suggests a set chosen from earlier hits. The list shows a part of the results. Where a SMILES comes first, the peptide text is derived from it. Non-standard residues stand in square brackets, D forms with d. Square brackets hold non-standard residues; d marks the D form. Residues, ends and D or L forms follow the SMILES beside them. Peptide text beside a SMILES is read from it. [ ]: non-standard residue; d: D form. Orn(CH(NH2)2) = NC(N)NCCC[C@H](N)C(=O)O; Leu(ol) = CC(C)C[C@H](N)CO
# Experiment: PubChem AID 977611
# Settings: PDB protein-ligand complexes, literature Kd
compound,measurement,setting,value
O[C@@H]1[C@H](O)[C@@H](O[P+](O)(O)O)[C@H](O[P+](O)(O)O)[C@@H](O)[C@@H]1O[P+](O)(O)O,Kd,"protein: Ligand-Binding Domain of rat InsP3 Receptor, PDB entry 3t8s",0.00282 µM (active)
same,Kd,"protein: Rabphilin-3A, PDB entry 4np9",9.4 µM (active)
Nc1ncnc2c1ncn2[C@@H]1O[C@@H]2CO[P+](O)(O)O[C@@H]3[C@H](O)[C@@H](CO[P+](O)(O)O[C@@H]1[C@@H]2O)O[C@H]3n1cnc2c1NC(N)NC2=O (stereo partly specified),Kd,"protein: Stimulator of interferon genes protein, PDB entry 4loi",0.17 µM (active)
Nc1ncnc2c1ncn2[C@@H]1O[C@@H]2CO[P+](O)(O)O[C@@H]3[C@H](O)[C@@H](CO[P+](O)(O)O[C@H]2[C@H]1O)O[C@H]3n1cnc2c1NC(N)NC2=O (stereo partly specified),Kd,"protein: Stimulator of interferon genes protein, PDB entry 4ksy",0.00379 µM (active)
same,Kd,"protein: Stimulator of interferon genes protein, PDB entry 4loh",0.11 µM (active)
same,Kd,"protein: Stimulator of interferon genes protein, PDB entry 4loj",0.3 µM (active)
NC1NC(=O)c2ncn([C@@H]3O[C@@H]4CO[P+](O)(O)O[C@H]4[C@H]3O)c2N1 (stereo partly specified),Kd,"protein: Diguanylate cyclase, PDB entry 4kg1",0.274 µM (active)
CC(C)C[C@H](NC(=O)[C@H](CC(C)C)NC(=O)[C@H](CCCNC(N)N)NC(=O)[C@H](CO)NC(=O)[C@H](CC(C)C)NC(=O)[C@H](CCCNC(N)N)NC(=O)[C@@H]1CCCN1C(=O)CN)C(=O)N[C@@H](CO)C(=O)N[C@@H](Cc1ccc(O)cc1)C(=O)N[C@@H](C)C(=O)O (HELM PEPTIDE1{G.P.[NC(N)NCCC[C@H](N[*:1])C(=O)[*:2]].L.S.[NC(N)NCCC[C@H](N[*:1])C(=O)[*:2]].L.L.S.Y.A}$$$$V2.0),Kd,"protein: rat Tom20(translocases of outer mitochondrial membranes), PDB entry 1om2",20 µM (active)
CC(C)C[C@@H](CO)NC(=O)[C@H](CO)NC(=O)[C@H](CCCNC(N)N)NC(=O)[C@H](CC(C)C)NC(=O)[C@H](CO)NC(=O)[C@H](C)NC(=O)[C@H](CC(C)C)NC(=O)[C@@H]1CCCN1C(=O)[C@H](Cc1ccc(O)cc1)NC(=O)[C@H](CC(C)C)NC(=O)[C@@H](N)CCC(=O)O (H-ELYPLASL[Orn(CH(NH2)2)]S[Leu(ol)]),Kd,"protein: ALIX, PDB entry 2r05",7 µM (active)
CC(C)[C@H](NC(=O)[C@H](CCC(=O)O)NC(=O)[C@H](C)NC(=O)[C@H](Cc1ccc(O)cc1)NC(=O)[C@H](CO)NC(=O)[C@@H]1CCCN1C(=O)[C@@H]1CCCN1C(=O)[C@H](C)NC(=O)[C@@H](N)CCC(=O)O)C(=O)O (H-EAPPSYAEV-OH),Kd,"protein: 3rd WW domain of Human Nedd4, PDB entry 4n7h",3.3 µM (active)
CSCC[C@H](NC(=O)[C@@H]1CCCN1C(=O)[C@@H](NC(=O)[C@H](CCCNC(N)N)NC(=O)[C@H](CO)NC(=O)CN)[C@@H](C)O[P+](O)(O)O)C(=O)N[C@@H](Cc1ccc(O)cc1)C(=O)NCC(=O)O (HELM PEPTIDE1{G.S.[NC(N)NCCC[C@H](N[*:1])C(=O)[*:2]].[C[C@@H](O[P+](O)(O)O)[C@H](N[*:1])C(=O)[*:2]].P.M.Y.G}$$$$V2.0),Kd,"protein: RNA polymerase-associated protein RTF1 homolog, PDB entry 4l1u",5.45 µM (active)
CC(C)C[C@H](NC(=O)[C@H](CO)NC(=O)[C@H](CCCNC(N)N)NC(=O)[C@H](CC(C)C)NC(=O)[C@H](CO)NC(=O)[C@@H](NC(=O)[C@H](CC(C)C)NC(=O)[C@@H]1CCCN1C(=O)[C@H](Cc1ccc(O)cc1)NC(=O)[C@H](CC(C)C)NC(=O)[C@@H](N)CCC(=O)O)[C@@H](C)O)C(=O)O (H-ELYPLTSL[Orn(CH(NH2)2)]SL-OH),Kd,"protein: ALIX, PDB entry 2r02",8 µM (active)
CC[C@H](C)[C@H](NC(=O)[C@@H]1CCCN1C(=O)[C@H](CC(C)C)NC(=O)[C@@H](NC(=O)[C@H](CO)NC(=O)CN)[C@@H](C)O)C(=O)N1CCC[C@H]1C(=O)NCC(=O)N[C@H](C(=O)N1CCC[C@H]1C(=O)N1CCC[C@H]1C(=O)N1CCC[C@H]1C(=O)N[C@@H](CC(N)=O)C(=O)N[C@@H](Cc1ccc(O)cc1)C(=O)N[C@@H](CC(=O)O)C(=O)N[C@@H](CO)C(=O)N[C@@H](CC(C)C)C(=O)O)[C@@H](C)O (H-GSTLPIPGTPPPNYDSL-OH),Kd,"protein: Ubiquitin ligase Nedd4( WW? domain), PDB entry 1i5h",53 µM (active)
Ac-LPLYTSPSLPNITLGLP-OH,Kd,"protein: Ankyrin Repeat Domains of Human ANKRA2, PDB entry 3v31",1.6 µM (active)
H-NPGLAYGNPYS-OH,Kd,"protein: Galectin-8, PDB entry 4gxl",5.2 µM (active)
H-PLYTSPSLPNITLGLP-OH,Kd,"protein: DNA-binding protein RFXANK, PDB entry 3uxg",109 µM (active)
H-TCIYNPLFGS-OH,Kd,"protein: Sorting nexin-17 SNX17, PDB entry 4tkn",1.3 µM (active)
CCC(=O)C(=O)O,Kd,"protein: 4-HYDROXY-2-OXO-HEPTANE-1,7-DIOATE ALDOLASE, PDB entry 4b5t",470 µM (active)
CC(=O)N[C@H]1/C(=N/OC(=O)Nc2ccccc2)O[C@H](CO)[C@@H](O)[C@@H]1O,Kd,"protein: BETA-N-ACETYLHEXOSAMINIDASE, PDB entry 4azb",0.0577 µM (active)
same,Kd,"protein: BETA-N-ACETYLHEXOSAMINIDASE, PDB entry 4azg",0.079 µM (active)
same,Kd,"protein: BETA-N-ACETYLHEXOSAMINIDASE, PDB entry 4azi",0.0356 µM (active)
COc1ccc(C[C@H](NC(=O)[C@@H](C)NC(=O)CN2CCOCC2)C(=O)N[C@@H](Cc2ccccc2)[C@@H](O)[C@H](C)CO)cc1,Kd,"protein: yCP, PDB entry 4qlv",0.014 µM (active)
CCC[C@H](COc1ccc(-c2nc3ccccc3n2Cc2ccccc2)cc1)n1c(-c2ccccc2)nc2ccccc21,Kd,"protein: Retinal rod rhodopsin-sensitive cGMP 3',5'-cyclic phosphodiesterase subunit delta, PDB entry 4jvb",0.039 µM (active)
C[C@H](NC(=O)CN)C(=O)N[C@@H](Cc1ccccc1)C(=O)N[C@@H](Cc1ccccc1)C(=O)N[C@@H](CO)C(=O)N[C@@H](C)C(=O)N[C@@H](CCCNC(N)N)C(=O)NCC(=O)N[C@@H](Cc1cnc[nH]1)C(=O)N[C@@H](CCCNC(N)N)C(=O)N1CCC[C@H]1C(=O)O (H-GAFFSA[Orn(CH(NH2)2)]GH[Orn(CH(NH2)2)]P-OH),Kd,"protein: fibrinogen-binding protein SdrG, PDB entry 1r17",0.379 µM (active)
H-GSLLRVQAHIRKKMV-OH,Kd,"protein: Myosin A tail domain interacting protein MTIP-delta60, PDB entry 4r1e",0.052 µM (active)
CC[C@H](C)[C@H](NC(=O)[C@@H]1CCCN1C(=O)[C@H](CCCNC(N)N)NC(=O)[C@@H]1CCCN1C(=O)[C@H](Cc1cnc[nH]1)NC(=O)[C@@H](N)CO)C(=O)N[C@@H](CCCNC(N)N)C(=O)N[C@H](C(=O)O)C(C)C (H-SHP[Orn(CH(NH2)2)]PI[Orn(CH(NH2)2)]V-OH),Kd,"protein: Chaperone protein DnaK, PDB entry 4ezr",6.3 µM (active)
CSCC[C@H](NC(=O)[C@H](CCC(=O)O)NC(=O)[C@H](CCCNC(N)N)NC(=O)[C@@H](N)Cc1cnc[nH]1)C(=O)N[C@@H](C)C(=O)N[C@H](C(=O)N[C@@H](CC(=O)O)C(=O)N[C@@H](CS)C(=O)N1CCC[C@H]1C(=O)O)C(C)C (H-H[Orn(CH(NH2)2)]EMAVDCP-OH),Kd,"protein: Par-6 PDZ domain, PDB entry 1x8s",8 µM (active)
CC(C)C[C@H](NC(=O)[C@H](CCC(=O)O)NC(=O)[C@@H](N)CCCNC(N)N)C(=O)N[C@@H](CC(C)C)C(=O)N1CCC[C@H]1C(=O)N[C@@H](CCC(=O)O)C(=O)N[C@@H](CC(C)C)C(=O)N1CCC[C@H]1C(=O)N[C@@H](Cc1cnc[nH]1)C(=O)N1CCC[C@H]1C(=O)N1CCC[C@H]1C=O (H-[Orn(CH(NH2)2)]ELLPELPHPP-aldehyde),Kd,"protein: MIT domain of Saci1372 (Vps4), PDB entry 2w2u",35 µM (active)
CSCC[C@H](NC(=O)[C@H](Cc1cnc[nH]1)NC(=O)[C@@H](NC(=O)[C@H](CCCCN)NC(=O)[C@H](C)NC(=O)[C@H](CO)NC(=O)[C@H](C)NC(=O)[C@@H](N)CCCNC(N)N)[C@@H](C)O)C(=O)N[C@@H](Cc1ccc(O)cc1)C(=O)N1CCC[C@H]1C(=O)N[C@H](C(=O)N[C@@H](CCCNC(N)N)C(=O)N[C@@H](CC(N)=O)C(=O)N[C@@H](Cc1ccc(O)cc1)C(=O)N[C@@H](CO)C(=O)N1CCC[C@H]1C(=O)O)C(C)C (H-[Orn(CH(NH2)2)]ASAKTHMYPV[Orn(CH(NH2)2)]NYSP-OH),Kd,"protein: ezrinradixinmoesin (ERM) proteins, PDB entry 2emt",0.201 µM (active)
CSCC[C@H](NC(=O)[C@H](CCCCN)NC(=O)[C@@H](NC(=O)[C@H](Cc1ccc(O)cc1)NC(=O)[C@@H](NC(=O)CNC(=O)[C@@H](NC(=O)[C@@H](N)[C@@H](C)O)[C@@H](C)O)C(C)C)C(C)C)C(=O)N1CCC[C@H]1C(=O)N1CCC[C@H]1C(=O)O (H-TTGVYVKMPP-OH),Kd,"protein: AP50, PDB entry 1h6e",0.7 µM (active)
CC[C@H](C)[C@H](NC(=O)[C@H](CO)NC(=O)[C@H](CCCNC(N)N)NC(=O)CNC(=O)[C@H](C)NC(=O)[C@H](CCC(=O)O)NC(=O)[C@H](CCCCN)NC(=O)[C@@H](NC(=O)[C@@H](NC(=O)[C@H](C)NC(=O)[C@@H](NC(=O)[C@H](CC(C)C)NC(=O)[C@H](CO)NC(=O)CN)C(C)C)[C@@H](C)O)C(C)C)C(=O)N[C@@H](Cc1cnc[nH]1)C(=O)N[C@@H](CCC(=O)O)C(=O)N[C@H](C(=O)N1CCC[C@H]1C(=O)N[C@@H](CCCNC(N)N)C(=O)O)[C@@H](C)CC (H-GSLVATVKEAG[Orn(CH(NH2)2)]SIHEIP[Orn(CH(NH2)2)]-OH),Kd,"protein: the BTB domain from B-cell lymphoma 6 protein(BCL6), PDB entry 1r2b",11.4 µM (active)
